According to PubChem BioAssay (Tox21):
Inconclusive results are not listed. A call without a number means that no potency is given here. A number with no mark means an inactive call. Calls of active or inactive are those of the source. Unless noted, the call rests on the fitted dose curve.

Experiment: qHTS assay to identify small molecule agonists of H2AX (AID 1224845; active means well fitted activation curve with a large enough effect in the signal ratio in the repeat runs, not every such curve was filed as active; the % refers to the signal ratio)
Conditions: CHO-K1 phospho-H2AX Ser139 HTRF, 3 h; series mostly up to 154 µM
Method in brief: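 Wild-type CHO-K1 cells plated overnight, then exposed 3 hr at 37C to compounds at 15 concentrations (0.76% DMSO). Lysed, then HTRF anti-pH2AX(S139)-cryptate/anti-H2AX-d2 detection after 24 hr at room temperature; emissions 665 and 620 nm.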

Structure (SMILES)	Potency	activation (H2AX phosphorylation)
CCCCc1nc(Cl)c(CO)n1Cc1ccc(-c2ccccc2-c2nn[nH]n2)cc1	inactive	–
NO	inactive	–
COC(=O)Nc1ccc(Cl)c(Cl)c1	inactive	–
NC(=O)N1c2ccccc2CC(=O)c2ccccc21	inactive	–
CC1=CC(=O)[C@H]2C[C@@H]1C2(C)C	inactive	–
CC(C)(N)C#N	inactive	–
CO/N=C(\C(=O)N[C@@H]1C(=O)N2C(C(=O)O)=C(CSc3nc(=O)c(O)nn3C)CS[C@H]12)c1csc(N)n1	inactive	–
O=S(=O)(O)c1cccc2ccccc12	inactive	–
COc1ccc2cc1Oc1cc3c(cc1OC)CC[N+](C)(C)[C@H]3Cc1ccc(cc1)Oc1c(OC)c(OC)cc3c1[C@@H](C2)[N+](C)(C)CC3	inactive	–
CCCC(C)C(=O)OCC (stereo not drawn)	inactive	–
COc1c(N2CCNC(C)C2)c(F)cc2c(=O)c(C(=O)O)cn(C3CC3)c12 (stereo not drawn)	inactive	–
Nc1ccccn1	inactive	–
O=C(CO)[C@@H](O)[C@H](O)[C@@H](O)CO	inactive	–
CCC(C)(CN(C)C)OC(=O)c1ccccc1 (stereo not drawn)	inactive	–
NC(N)=NCCN1CCCCCCC1	–	0.429% [at 0.582 µM]
Cc1ccc(C(=O)Nc2ccc(S(=O)(=O)O)c3cc(S(=O)(=O)O)cc(S(=O)(=O)O)c23)cc1NC(=O)c1cccc(NC(=O)Nc2cccc(C(=O)Nc3cc(C(=O)Nc4ccc(S(=O)(=O)O)c5cc(S(=O)(=O)O)cc(S(=O)(=O)O)c45)ccc3C)c2)c1	inactive	–

Structure (SMILES)	Potency	activation (H2AX phosphorylation)
CCCCS(=O)(=O)N[C@@H](Cc1ccc(OCCCCC2CCNCC2)cc1)C(=O)O	inactive	–
COc1ccnc(CS(=O)c2nc3cc(OC(F)F)ccc3[nH]2)c1OC (stereo not drawn)	inactive	–
NC(CCC(=O)O)C(=O)O (stereo not drawn)	inactive	–
CC(=O)c1ccccc1[N+](=O)[O-]	inactive	–
CC(C)(C)c1ccc(-c2ccc(C(C)(C)C)cc2)cc1	inactive	–
c1ccc2sc(SN3CCOCC3)nc2c1	inactive	–
CCOC(=O)COc1cc(-n2ncc(C(F)(F)F)c(C)c2=O)c(F)cc1Cl	inactive	–
CCN[C@H]1C[C@H](C)S(=O)(=O)c2sc(S(N)(=O)=O)cc21	inactive	–
CCOC(=O)C(=O)CCCCCCl	inactive	–
CCN1CCOCC1	inactive	–
C[C@H]1[C@H](NC(=O)/C(=N/OC(C)(C)C(=O)O)c2csc(N)n2)C(=O)N1S(=O)(=O)O (stereo in doubt)	inactive	–
Cc1c(N)c(=O)n(-c2ccccc2)n1C	inactive	–
Nc1ccncc1N	inactive	–
C[N+](C)(CCOc1ccccc1)Cc1cccs1	inactive	–
OCCCCCO	inactive	–

Experiment: qHTS assay to identify small molecule agonists of the hypoxia (HIF-1) signaling pathway (AID 1224846; active means well fitted activation curve with a large enough effect in the signal ratio in the repeat runs, not every such curve was filed as active; the % refers to the signal ratio)
Conditions: HRE-bla ME-180 cells, beta-lactamase ratio, 17 h; series mostly up to 76.8 µM
Method in brief: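 HRE-bla ME-180 beta-lactamase reporter cells in medium with 0.5% dialyzed FBS, pre-incubated 5 h then exposed to compounds 17 h at 37C, 5% CO2; reporter induction read with CCF4-AM FRET substrate.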

Structure (SMILES)	outcome
CC(=O)c1ccc2ccccc2c1	inactive
CCCCc1nc(Cl)c(CO)n1Cc1ccc(-c2ccccc2-c2nn[nH]n2)cc1	inactive
NO	inactive
COC(=O)Nc1ccc(Cl)c(Cl)c1	inactive
NC(=O)N1c2ccccc2CC(=O)c2ccccc21	inactive
CC1=CC(=O)[C@H]2C[C@@H]1C2(C)C	inactive
CC(C)(N)C#N	inactive
O=S(=O)(O)c1cccc2ccccc12	inactive
CC1=NN(c2cc(S(=O)(=O)O)ccc2Cl)C(=O)C1N=Nc1ccccc1 (stereo not drawn)	inactive
COc1ccc2cc1Oc1cc3c(cc1OC)CC[N+](C)(C)[C@H]3Cc1ccc(cc1)Oc1c(OC)c(OC)cc3c1[C@@H](C2)[N+](C)(C)CC3	inactive
CCCC(C)C(=O)OCC (stereo not drawn)	inactive
COc1c(N2CCNC(C)C2)c(F)cc2c(=O)c(C(=O)O)cn(C3CC3)c12 (stereo not drawn)	inactive
Nc1ccccn1	inactive
O=C(CO)[C@@H](O)[C@H](O)[C@@H](O)CO	inactive
O=C(O)CNC(=O)c1ccc(CO)o1	inactive
Cc1ccc(C(=O)Nc2ccc(S(=O)(=O)O)c3cc(S(=O)(=O)O)cc(S(=O)(=O)O)c23)cc1NC(=O)c1cccc(NC(=O)Nc2cccc(C(=O)Nc3cc(C(=O)Nc4ccc(S(=O)(=O)O)c5cc(S(=O)(=O)O)cc(S(=O)(=O)O)c45)ccc3C)c2)c1	inactive
CCCCS(=O)(=O)N[C@@H](Cc1ccc(OCCCCC2CCNCC2)cc1)C(=O)O	inactive
COc1ccnc(CS(=O)c2nc3cc(OC(F)F)ccc3[nH]2)c1OC (stereo not drawn)	inactive
NC(CCC(=O)O)C(=O)O (stereo not drawn)	inactive
CC1(C)[C@@H]2CC[C@@]1(C)[C@H](O)C2	inactive
CC(=O)c1ccccc1[N+](=O)[O-]	inactive
CC(C)(C)c1ccc(-c2ccc(C(C)(C)C)cc2)cc1	inactive
c1ccc2sc(SN3CCOCC3)nc2c1	inactive
CCOC(=O)COc1cc(-n2ncc(C(F)(F)F)c(C)c2=O)c(F)cc1Cl	inactive
CCOC(=O)C(=O)CCCCCCl	inactive
CCN1CCOCC1	inactive
Nc1ccncc1N	inactive
C[N+](C)(CCOc1ccccc1)Cc1cccs1	inactive
OCCCCCO	inactive

Experiment: qHTS assay to identify small molecule agonists of H2AX - cell viability counter screen (AID 1224847); further: top concentration of the series differs between compounds; nearly all actives have a fitted effect of over 30% in size
Conditions: CHO-K1 viability, CellTiter-Glo luminescence, 3 h; series mostly up to 154 µM
Method in brief: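 Quantitative HTS viability measurement: CHO-K1 wild-type cells in serum (10% FBS) medium, short 3 hr drug exposure at 37C with 0.76% DMSO, CellTiter-Glo luminescent detection.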

Structure (SMILES)	outcome	activity change, negative = cytotoxicity
CCCCc1nc(Cl)c(CO)n1Cc1ccc(-c2ccccc2-c2nn[nH]n2)cc1	inactive	–
NO	inactive	–
COC(=O)Nc1ccc(Cl)c(Cl)c1	inactive	–
NC(=O)N1c2ccccc2CC(=O)c2ccccc21	inactive	–
CC1=CC(=O)[C@H]2C[C@@H]1C2(C)C	inactive	–
CC(C)(N)C#N	inactive	–
O=C(O)c1cn(C2CC2)c2cc(N3CCNCC3)c(F)cc2c1=O	inactive	–
O=S(=O)(O)c1cccc2ccccc12	inactive	–
CC1=NN(c2cc(S(=O)(=O)O)ccc2Cl)C(=O)C1N=Nc1ccccc1 (stereo not drawn)	inactive	–
COc1ccc2cc1Oc1cc3c(cc1OC)CC[N+](C)(C)[C@H]3Cc1ccc(cc1)Oc1c(OC)c(OC)cc3c1[C@@H](C2)[N+](C)(C)CC3	inactive	–
CCCC(C)C(=O)OCC (stereo not drawn)	inactive	–
COc1c(N2CCNC(C)C2)c(F)cc2c(=O)c(C(=O)O)cn(C3CC3)c12 (stereo not drawn)	inactive	–
CC(=O)OCC(=O)[C@@]1(O)[C@H](C)C[C@H]2[C@@H]3CCC4=CC(=O)C=C[C@]4(C)[C@@]3(F)[C@@H](O)C[C@@]21C	inactive	–
Nc1ccccn1	inactive	–
O=C(CO)[C@@H](O)[C@H](O)[C@@H](O)CO	inactive	–
CCC(C)(CN(C)C)OC(=O)c1ccccc1 (stereo not drawn)	inactive	–
NC(N)=NCCN1CCCCCCC1	–	0.639% [at 0.582 µM]

Structure (SMILES)	outcome	activity change, negative = cytotoxicity
O=C(O)CNC(=O)c1ccc(CO)o1	inactive	–
Cc1ccc(C(=O)Nc2ccc(S(=O)(=O)O)c3cc(S(=O)(=O)O)cc(S(=O)(=O)O)c23)cc1NC(=O)c1cccc(NC(=O)Nc2cccc(C(=O)Nc3cc(C(=O)Nc4ccc(S(=O)(=O)O)c5cc(S(=O)(=O)O)cc(S(=O)(=O)O)c45)ccc3C)c2)c1	inactive	–
COc1ccnc(CS(=O)c2nc3cc(OC(F)F)ccc3[nH]2)c1OC (stereo not drawn)	inactive	–
NC(CCC(=O)O)C(=O)O (stereo not drawn)	inactive	–
CC1(C)[C@@H]2CC[C@@]1(C)[C@H](O)C2	inactive	–
CC(=O)c1ccccc1[N+](=O)[O-]	inactive	–
CC(C)(C)c1ccc(-c2ccc(C(C)(C)C)cc2)cc1	inactive	–
c1ccc2sc(SN3CCOCC3)nc2c1	inactive	–
CCOC(=O)COc1cc(-n2ncc(C(F)(F)F)c(C)c2=O)c(F)cc1Cl	inactive	–
CCN[C@H]1C[C@H](C)S(=O)(=O)c2sc(S(N)(=O)=O)cc21	inactive	–
COc1cc(-c2ccc(=O)[nH]n2)ccc1OC(F)F	inactive	–
CCOC(=O)C(=O)CCCCCCl	inactive	–
CCN1CCOCC1	inactive	–
Cc1c(N)c(=O)n(-c2ccccc2)n1C	inactive	–
Nc1ccncc1N	inactive	–
OCCCCCO	inactive	–
